Data reported in PubChem BioAssay (Tox21).
Records with an inconclusive call do not appear. Entries that show only a call come without a potency. Active and inactive are the calls of the source. Calls follow the shape of the dose curve; as a rule, active = well fitted cell-killing curve with a large enough effect in the repeat runs; inconclusive = weak or mixed curves, or effect the other way; inactive = no such curve, though single readings can be large or run the other way.

experiment: qHTS assay to identify small molecule antagonists of the glucocorticoid receptor (GR) signaling pathway - cell viability counter screen (AID 720693); conditions: GR-bla HeLa viability, CellTiter-Glo luminescence, 18 h, with 5 nM dexamethasone present; series mostly up to 58.5 µM; also: nearly all actives have a fitted effect of over 55% in size

Structure (SMILES) | Potency
O=[N+]([O-])c1cc([As](=O)(O)O)ccc1O | inactive
COS(=O)(=O)OC | inactive
C[C@H]1C(=O)O[C@@H]2CCN3CC=C(COC(=O)[C@](C)(O)[C@]1(C)O)[C@H]23 | inactive
Nc1ncc([N+](=O)[O-])s1 | inactive
C=CCN=C=S | inactive
CC(=O)C1CCOC1=O (stereo not given) | inactive
COc1cc(-c2ccc(N)c(OC)c2)ccc1N | inactive
Cc1cccc(N)c1 | inactive
O=C(O)COc1ccccc1 | inactive
O=[N+]([O-])c1ccc(Cl)cc1 | inactive
Cc1cccc(C)c1NC(=O)CN1CCCC1=O | inactive
NNc1ccccc1 | inactive
O=C(O)C(Br)Br | inactive
Nc1nc(N)nc(NC2CC2)n1 | inactive
C=CC#N | inactive
CN(C)C(=O)Cl | inactive
Cc1cccc(C)c1N | inactive
CC[N+](=O)[O-] | inactive
N#CN=C(N)N | inactive
CN(C)NC(=O)CCC(=O)O | inactive
CNC(=O)Oc1cccc2ccccc12 | inactive
Nc1ccc([As](=O)(O)O)cc1 | inactive
Sc1ccccc1 | inactive
Nc1cc(Cl)cc(Cl)c1 | inactive
Cc1ccc(N=C=O)cc1N=C=O | inactive
OCCCCO | inactive
Nc1ccc(N)cc1 | inactive
CCOc1ccc(N)cc1 | inactive
C=C(C)C(=O)OCC(CC)CCCC (stereo not given) | inactive
C=CC(=O)OCC(CC)CCCC (stereo not given) | inactive
